In PubChem BioAssay (NCATS):
Records with an inconclusive call do not appear. Where a call stands in place of a potency, no number is given. The source made the active and inactive calls. Calls come from the whole dose curve; as a rule, active = well fitted inhibition curve with a large enough effect; inconclusive = small, poorly fitted or top-dose-only effect; inactive = flat fitted curve, though single readings scatter.

Tests used:
Assay in all cases: qHTS profiling for inhibitors of Plasmodium falciparum proliferation (AID 504749); note: nearly all actives have a fitted effect of over 60% in size
Conditions in all cases: P. falciparum in erythrocytes, SYBR Green DNA, 72 h; series mostly up to 28.7 µM
ATS95 = test system: ATS95
Procedure, shortened: (§1)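 SYBR Green fluorescence of parasite DNA, read after lysis and overnight dark incubation, measured growth over 72 h in erythrocyte culture at 0.3% parasitemia and 2.5% hematocrit. Data normalised to DMSO and 0.29 uM artemisinin, with plate-drift correction.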

C2A = test system: C2A
Procedure, shortened: as §1

CP215 = test system: CP215
Procedure, shortened: as §1

CP217 = test system: CP217
Procedure, shortened: as §1

CP237 = test system: CP237
Procedure, shortened: as §1

CP238 = test system: CP238
Procedure, shortened: as §1

CP250 = test system: CP250
Procedure, shortened: as §1

CP252 = test system: CP252
Procedure, shortened: as §1

CP256 = test system: CP256
Procedure, shortened: as §1

CP265 = test system: CP265
Procedure, shortened: as §1

CP268 = test system: CP268
Procedure, shortened: as §1

CP269 = test system: CP269
Procedure, shortened: as §1

CP325 = test system: CP325
Procedure, shortened: as §1

CP329 = test system: CP329
Procedure, shortened: as §1

CP335 = test system: CP335
Procedure, shortened: as §1

Dd2 = test system: Dd2
Procedure, shortened: as §1

GB4 = test system: GB4
Procedure, shortened: as §1

P93_24 = test system: P93_24
Procedure, shortened: as §1

PAD = test system: PAD
Procedure, shortened: as §1

SC27B = test system: SC27B
Procedure, shortened: as §1
Potency is the fitted concentration of half-maximal effect.

Structure (SMILES)	Potency (ATS95)	Potency (C2A)	Potency (CP215)	Potency (CP217)	Potency (CP237)	Potency (CP238)	Potency (CP250)	Potency (CP252)	Potency (CP256)	Potency (CP265)	Potency (CP268)	Potency (CP269)	Potency (CP325)	Potency (CP329)	Potency (CP335)	Potency (Dd2)	Potency (GB4)	Potency (P93_24)	Potency (PAD)	Potency (SC27B)
CO[C@H]1/C=C/O[C@@]2(C)Oc3c(C)c(O)c4c(O)c(c(/C=N\N5CCN(C6CCCC6)CC5)c(O)c4c3C2=O)NC(=O)/C(C)=C\C=C\[C@H](C)[C@H](O)[C@@H](C)[C@@H](O)[C@@H](C)[C@H](OC(C)=O)[C@@H]1C	1.26 µM (active)	2.51 µM (active)	4.26 µM (active)	1.41 µM (active)	0.224 µM (active)	2.24 µM (active)	3.16 µM (active)	1.41 µM (active)	2.82 µM (active)	1.26 µM (active)	3.79 µM (active)	3.38 µM (active)	4.78 µM (active)	4.78 µM (active)	1.35 µM (active)	0.447 µM (active)	1.07 µM (active)	0.355 µM (active)	0.199 µM (active)	0.251 µM (active)
C=C1/C(=C\C=C2/CCC[C@]3(C)[C@@H]([C@H](C)CCCC(C)(C)O)CC[C@@H]23)C[C@@H](O)C[C@@H]1O	inactive	inactive	inactive	inactive	inactive	inactive	inactive	inactive	inactive	inactive	inactive	inactive	inactive	inactive	inactive	inactive	inactive	inactive	inactive	inactive
CN=C(N)NCCCC(N)C(=O)O (stereo not given)	inactive	inactive	inactive	inactive	inactive	inactive	inactive	inactive	inactive	inactive	inactive	inactive	inactive	inactive	inactive	inactive	inactive	inactive	inactive	inactive
CN1C(=O)CCC1c1cccnc1 (stereo not given)	inactive	inactive	inactive	inactive	inactive	inactive	inactive	inactive	inactive	inactive	inactive	inactive	inactive	inactive	inactive	inactive	inactive	inactive	inactive	inactive
